Our source for the activation values is PubChem BioAssay AID1508602 (The Scripps Research Institute Molecular Screening Center, 2020).

SMILES strings stand for the structures. “And” between values parts separate entries of the source, which are not always exact repeats. Equal entries are not always repeated. Among all 650,000 compounds or so, about 6,800 (1%) were called active. What follows is part of a selection rich in actives, with near analogues and random picks from the rest. A number with no mark means an inactive call. No stated cut-off is given here; in the data, active means activation above about 4.9%; inactive means the rest.

In the test the target is G-protein coupled receptor 151 (Homo sapiens) (UniProt Q8TDV0). Briefly: activates the human receptor GPR151, primary screen, cell-based, PathHunter beta-arrestin, luminescence (AID 1508602).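 Further: 0% = median of compound wells and 100% = cells with positive control.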 The settings on record: PathHunter beta-arrestin GPR151 cells, at 11.2 µM, active compounds read high.
G-protein coupled receptor 151 (Homo sapiens), sequence (Q8TDV0 whole entry, looked up): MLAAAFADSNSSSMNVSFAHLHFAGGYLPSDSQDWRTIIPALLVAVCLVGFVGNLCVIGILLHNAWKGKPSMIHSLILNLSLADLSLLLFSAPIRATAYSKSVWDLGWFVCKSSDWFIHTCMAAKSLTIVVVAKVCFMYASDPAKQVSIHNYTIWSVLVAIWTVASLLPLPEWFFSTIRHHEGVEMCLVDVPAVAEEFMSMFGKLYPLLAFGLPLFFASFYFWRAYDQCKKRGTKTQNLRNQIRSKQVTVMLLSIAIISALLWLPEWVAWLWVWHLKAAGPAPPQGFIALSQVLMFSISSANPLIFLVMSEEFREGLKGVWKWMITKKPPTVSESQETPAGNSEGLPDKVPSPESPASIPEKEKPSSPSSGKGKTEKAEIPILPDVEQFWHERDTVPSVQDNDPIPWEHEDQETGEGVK
In the case of `COc1cccc(CNC(=O)Cn2c(=O)oc3ccccc32)c1`, the activation was -1.36%.

In the case of `CC12CCC(C(=O)Nc3ncc(Cl)cc3Cl)(CC1=O)C2(C)C` (centres undefined), the activation was 5.35% (active).

Consider `O=C(Nc1ccc2oc(-c3ccc(F)cc3)nc2c1)c1ccc([N+](=O)[O-])cc1`, for which the activation is 0.435%.

With `C=CCNC(=O)/C(=C/c1ccc(Cl)cc1)NC(=O)c1ccccc1`, the activation is 3.04%.

As to `CCOc1ccc(NC(=O)/C(C#N)=C\c2ccc(OC)cc2)cc1`, the activation is -0.986%.

Turning to `CC(=O)Nc1ccc2c(c1)CN(Cc1ccccc1)CO2`, the activation is 1.47%.

As for `COc1ccc(CN2CCNC(=O)C2CC(=O)N2CCCCC2)cc1OC` (centres undefined), the activation is 1.79%.

Turning to `O=C(CN1C(=O)CCC1=O)Nc1ccc(S(=O)(=O)N2CCOCC2)cc1`, the activation is 6.57% (active).

Regarding `COC(=O)c1oc2ccc(Br)cc2c1NC(C)=O`, the activation was 6.57% (active).

Regarding `CCOCCCNC(=O)/C(C#N)=C/c1c(Oc2ccc(CC)cc2)nc2ccccn2c1=O`, the activation was -7.56%.

For `CC(=O)NCc1nnc2n1CCN(Cc1ccc(-c3ccccc3)cc1)CC2`, the activation is -0.371%.

As for `Cc1ccc(C)c(NC(=O)CN2CCOCC2)c1`, the activation was -1.34%.

Take `COc1ccc(N2C(=O)C(Cl)=C(Nc3ccc(C)cc3)C2=O)cc1`: the activation was 5.51% (active).

On to `COC(=O)/C=C1/C(=O)Nc2ccccc21`, for which the activation was -0.452%.

In the case of `CNC(=O)c1c(NC(=O)c2cccc(OC)c2)sc2c1CCC2`, the activation is -0.776%.

`Cn1c(=O)c2c(nc(SCC(=O)O)n2Cc2ccc(F)cc2)n(C)c1=O`: the activation was 8.98% (active).

Regarding `C[C@@H](c1ccccc1)N1C(=O)[C@H]2[C@H]3[C@H](O)C=CC(=O)[C@@H]3CC[C@H]2C1=O`, the activation was -1.71%.

Consider `CC(C)(C)NC(=O)C1CC(c2ccccc2Cl)=NO1` (centres undefined), for which the activation was 1.12%.

As to `COc1cccc(-c2ccccc2NC(=O)C2CCN(C3CCOCC3)CC2)c1`, the activation is 0.21%.

Regarding `CC[n+]1c(/C=C/c2ccc(N(C)C)cc2)oc2ccccc21`, the activation was -0.273%.

With `Nc1cc(Cl)ccc1C(=O)OCC(=O)Nc1ccc(N2CCCCC2)cc1`, the activation was 2.3%.

Turning to `COc1cc2ccccc2cc1C(=O)Nc1ccc2c3c(cccc13)CC2`, the activation was 1.02%.

Consider `COc1cccc(-c2nnc(NC(=O)CSc3ccccc3)o2)c1`, for which the activation was 9.1% (active).

Regarding `COc1ccc2c(c1)C(Cc1csc(C)n1)(c1ccc(F)cc1)C(=O)N2` (centres undefined), the activation is 0.748%.

As for `CCCC(=O)NC(=S)Nc1ccc([N+](=O)[O-])cc1OC`, the activation was 0.167%.

As for `CCCC(=O)Nc1ccc(S(=O)(=O)N(Cc2ccsc2)C2CC2)cc1`, the activation was 0.722%.

With `CNC(=O)c1ccc(CN(c2ccc(C)c(C)c2)S(C)(=O)=O)cc1`, the activation was 0.29%.

With `CN(Cc1nc(-c2ccc3c(c2)OCO3)no1)C1CCCc2ccccc21` (centres undefined), the activation was 6.73% (active).

Turning to `COc1cccc(-c2ocnc2C(=O)Nc2ccc3nc(-c4cccnc4)oc3c2)c1`, the activation was 7.47% (active).

As to `COc1ccc(C2=NN(C(=O)c3ccccc3Cl)C(c3cccc(OC)c3OC)C2)cc1OC` (centres undefined), the activation is -0.321%.

On to `O=C(c1cccc(N2C(=O)c3ccccc3C2=O)c1)N1CCOCC1`, for which the activation was -0.354%.

As to `CCCCOC(=O)C1=C(C)NC2=C(C(=O)CCC2)C1c1ccccc1[N+](=O)[O-]` (centres undefined), the activation was 1.59% and 0.946%.

For the molecule `CC(=O)N(c1nc(C=O)cs1)c1ccccc1F`, the activation is 1.55%.

On to `COc1ccccc1NC(=O)Nc1ccnn1C1CCN(C(=O)CCc2ccccc2)CC1`, for which the activation was 0.323%.

Regarding `Cc1cccc(OCCNC(=S)NC(=O)c2cccnc2)c1`, the activation was 7.55% (active).

For `C=CCn1c2ccccc2c2nnc(SCc3[nH]c(=O)[nH]c3C(=O)CCCCC(=O)OCC)nc21`, the activation is 9.28% (active).

Turning to `CCc1ccc(NC(=O)CCS(=O)(=O)c2cc3c(cc2Cl)NC(=O)CO3)cc1`, the activation was 0.977%.

In the case of `COc1ccc(C2(C)NC(=O)N(CC(=O)NCCc3ccccc3)C2=O)cc1` (centres undefined), the activation was -0.0334%.

Regarding `COc1cccc(N(CC(=O)NCCSc2ccccn2)S(C)(=O)=O)c1`, the activation is 1.03%.

As for `Cc1ccc(C)c(OCCOCCNCCN)c1C`, the activation was 0.982%.

Take `CCOC(=O)NCCCN1CCN(c2ccccc2)CC1`: the activation was 1.63%.

On to `CCOc1cc(CNCc2c(C(=O)O)n(CC)c3cc(OC)ccc23)ccc1OC`, for which the activation was -1.01%.

As for `OCCNc1ncnc2nc(-c3ccccc3)[nH]c12`, the activation was 0.187%.

Consider `O=C(CC1C(=O)NCCN1CCc1ccccc1)NCCCn1ncc2ccccc21` (centres undefined), for which the activation is 0.711%.

Turning to `Cc1ccccc1CC1(CO)CCCN(Cc2ccncc2)C1` (centres undefined), the activation was 5.32% (active).

Turning to `CC(=O)Nc1nc(C(=O)Nc2nc(-c3sc(C)nc3C)cs2)cs1`, the activation is 5.72% (active).

Turning to `COc1ccc(-c2noc(N3CCC(C(=O)NCCCN4CCN(C)CC4)CC3)n2)cc1`, the activation was 7.49% (active).

For `COc1ccc(Nc2nc(-c3ccc(F)cc3)cs2)c(OC)c1`, the activation was 13.1% (active).

As for `Cc1cc(=O)[nH]c(SCC(=O)Nc2ccc(C(N)=O)cc2)n1`, the activation is -0.979%.

As for `CCOC(=O)c1c(NC(=O)CSc2nnc(CNC(=O)Cc3ccc(OC)cc3)n2-c2ccc(F)cc2)sc2c1CCCC2`, the activation is -0.665%.

`c1ccc(Nc2nccc(Nc3ccc(N4CCOCC4)cc3)n2)cc1`: the activation is 2.16%.

Turning to `O=C(NCc1ccc2c(c1)OCO2)c1ccc(I)cc1`, the activation is -1.11%.

As for `CCC(CC)C(=O)Nc1cccc(C(=O)N2CCCC2)c1`, the activation is 5.74% (active).

Regarding `CCn1c(C)c(CCC(=O)NN2CCOCC2)c(=O)n2nc(-c3ccccc3OC)cc12`, the activation is -0.283%.

Consider `CCOC(=O)C(C#N)C(C#N)(C(=O)OCC)C1CCCCC1=O` (centres undefined), for which the activation is 2.95%.

In the case of `Cc1nc(CNCc2ccc(OCC(O)CN(C)Cc3ccccc3)cc2)n[nH]1` (centres undefined), the activation is 0.224%.

For the molecule `Cc1ccc(S(=O)(=O)C2(C(=O)Nc3ccc([N+](=O)[O-])cn3)CC2)cc1`, the activation is 0.544%.

Regarding `Cc1cc(C(=O)N2CCOCC2)c2ccccc2n1`, the activation was -0.327%.

For the molecule `COC(=O)c1cc2cc(N)ccc2s1`, the activation is 0.191%.

On to `CC(C)(C)c1ccc(S(=O)(=O)ON2C(=O)c3ccccc3C2=O)cc1`, for which the activation was 3.8%.

On to `COC(=O)Cc1ccc(NC(=S)N2CCC(C(N)=O)CC2)cc1`, for which the activation is -0.283%.

For the molecule `CC1CCN(C(=O)C2CCCN2c2nnc(N3CCCC3=O)s2)CC1` (centres undefined), the activation is 0.834%.

As for `CCCNc1nc(N2CCOCC2)nc2cc(OC)c(OC)cc12`, the activation was -0.145%.

Take `CCCSc1nnc2c(n1)OC(c1cccc(Br)c1)Nc1ccccc1-2` (centres undefined): the activation is -0.594%.

Take `CCCS(=O)(=O)N1CCN=C1SCc1cccc(Cl)c1`: the activation is -1.49%.

For `Cc1nc2ncnn2c(C)c1Cc1c(F)cccc1Cl`, the activation was 0.47%.

With `OCCCNC(=S)Nc1ccccc1F`, the activation is 0.421%.

With `CCOC(=O)c1c(-c2ccc(C)cc2)csc1NC(=O)CNCCCO`, the activation was 0.601%.

With `CCOC(=O)c1ccc(NC(=O)c2nn(Cc3ccccc3)c(=O)c3ccccc23)cc1`, the activation is -0.0773%.

For the molecule `COc1ccc(CCNC(=S)Nc2c(C)n(C)n(-c3ccccc3)c2=O)cc1OC`, the activation was 0.54%.

In the case of `O=C(CSc1nnc(NC(=O)CCc2ccccc2)s1)NCc1ccc(F)cc1`, the activation is -2.57%.

Consider `C/C(CC(=O)Nc1cccc(F)c1)=N\NC(=O)c1cccc(C)c1`, for which the activation is 0.312%.

Regarding `NC1=NC(=O)/C(=C/c2ccccc2C(F)(F)F)S1`, the activation is -0.392%.

As for `CC(Nc1ccc(-c2cccc(C=O)c2)cn1)c1ccc(F)cc1` (centres undefined), the activation is 3.31%.

`COc1ccc(-c2cn3c(NC(=O)c4ccccc4)cnc3cn2)cc1`: the activation is -2.03%.

Turning to `Cc1cc2c(c(=O)o1)C(c1cccc(OCc3c(F)cccc3Cl)c1)C(C#N)=C(N)O2` (centres undefined), the activation was 1.06%.

On to `C=CCNC(=O)C(=O)NCC1OCCCN1S(=O)(=O)c1ccccc1` (centres undefined), for which the activation is 5.93% (active).

For `COCCNC(=S)N1CCN(c2ccccc2OC)CC1`, the activation was 12.1% (active).

Regarding `Cc1ccc2c(c1)N(C(=O)Cn1cc(-c3ccccc3)c(N(C)C)n1)CCO2`, the activation is -0.0851%.

On to `Cc1csc(COc2ccc(C(=O)NCc3cccs3)cc2)n1`, for which the activation was -2.02%.

Turning to `O=C(Cn1nnc2ccccc21)N/N=C/c1c(O)ccc2ccccc12`, the activation was 5.7% (active).

In the case of `CCOc1ccc(N2C(=O)C3C4c5ccccc5C(C(C)O)(c5ccccc54)C3C2=O)cc1` (centres undefined), the activation is 4.96% (active).

Regarding `COc1ccc(-c2cc(C(=O)Nc3cc(Cl)ccc3O)no2)cc1OC`, the activation was 0.999%.

As for `C=CCn1c(SCC(=O)N2c3ccccc3CC2C)nc2sc(C)c(C)c2c1=O` (centres undefined), the activation was 0.176%.

For `CC1=C(C(=O)OCCOc2ccccc2)C(c2ccccc2F)NC(=O)N1` (centres undefined), the activation was -1.1%.

`CN(C)c1cccc(Nc2nc3ccc(C(=O)Nc4ccc(N5CCOCC5)cc4)cc3s2)c1`: the activation is -1.45%.

On to `Cc1ccc(S(=O)(=O)NCc2csc(-c3ccccc3)n2)cc1`, for which the activation is 4.76%.

Consider `Cc1nn(C)c(C)c1-c1nc2c(NCCO)ncnc2n1C(C)C`, for which the activation was -0.731%.

In the case of `COc1cc(OC)cc(-c2nc(-c3ccccc3)c(-c3cccs3)[nH]2)c1`, the activation is 0.0508%.

Take `C=CCSc1nnc(-c2cc(N(C)C)nc(N(C)C)n2)n1C`: the activation was 3.52%.

As to `Cc1ccc(N=Cc2c(O)[nH]c(=S)[nH]c2=O)cc1C`, the activation is 0.392%.

As for `O=C(Cc1ccc([N+](=O)[O-])cc1)NCCC1=CCCCC1`, the activation was 0.571%.

On to `O=C1COc2cc(S(=O)(=O)CCC(=O)N3CCN(c4ccccc4F)CC3)ccc2N1`, for which the activation was 0.891%.

Take `O=C(Cc1csc(SCc2cccc(Cl)c2)n1)NC1CCCC1`: the activation is -0.537%.
